These results are taken from PubChem BioAssay (NCATS).

Test [1] concerns the target Cytochrome P450 2D6 (Homo sapiens) (UniProt P10635). The test can be described thus: Cytochrome P450 family 2 subfamily D member 6 (CYP2D6) small molecule antagonists: luciferase biochemical (cell-free) qHTS assay (AID 1645840). Further: nearly all actives have a fitted effect of over 55% in size. Further: potency means the concentration at half of the fitted maximal effect. On activity change, negative = inhibition: series mostly up to about 57 µM; on the % scale 0 is the no-effect control and ±100 the full control effect. The method, boiled down:
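P450-Glo luminescent screen: recombinant CYP2D6 enzyme–proluciferin substrate mix preincubated with compound 10 min at room temperature, then NADPH regeneration added for 1 h at room temperature. Detection reagent added for 20 min; luciferin light read as relative luminescence units.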

The target in test [2] is Cytochrome P450 2C9 (Homo sapiens) (UniProt P11712). Briefly: Cytochrome P450 family 2 subfamily C member 9 (CYP2C9) small molecule antagonists: luciferase biochemical (cell-free) qHTS assay (AID 1645842). Further: nearly all actives have a fitted effect of over 55% in size. Further: potency means the concentration at half of the fitted maximal effect. On activity change, negative = inhibition: series mostly up to about 57 µM; on the % scale 0 is the no-effect control and ±100 the full control effect. The method, boiled down: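 Luminescence, after 20 min with luciferin detection reagent, reflected CYP2C9 turnover during a 1 h NADPH-driven reaction at 37C. Enzyme-substrate mix contained 0.4% bovine serum albumin and was preincubated with compound 10 min at room temperature.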
Sequence of Cytochrome P450 2C9 (Homo sapiens) (P11712 whole entry, looked up): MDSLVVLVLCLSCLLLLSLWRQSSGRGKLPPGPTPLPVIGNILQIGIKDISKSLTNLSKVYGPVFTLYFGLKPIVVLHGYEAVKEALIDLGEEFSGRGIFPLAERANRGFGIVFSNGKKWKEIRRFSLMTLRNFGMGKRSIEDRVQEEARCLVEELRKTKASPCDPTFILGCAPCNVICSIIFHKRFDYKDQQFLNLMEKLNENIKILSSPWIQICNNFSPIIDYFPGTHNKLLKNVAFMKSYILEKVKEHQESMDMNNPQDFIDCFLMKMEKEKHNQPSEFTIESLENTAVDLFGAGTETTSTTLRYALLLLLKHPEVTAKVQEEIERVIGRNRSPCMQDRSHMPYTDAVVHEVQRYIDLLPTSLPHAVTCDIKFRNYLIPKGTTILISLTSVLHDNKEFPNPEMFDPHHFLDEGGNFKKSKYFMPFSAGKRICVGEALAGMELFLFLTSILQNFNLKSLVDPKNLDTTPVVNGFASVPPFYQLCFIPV

Test [3] can be described thus: A High-Content qHTS Against Drug Library for the Identification of Small Molecules that Inhibit DYT1 Early Onset Primary Dystonia-Associated Cell Pathology (AID 1645839; calls by dose curve; further: potency means the concentration at half of the fitted maximal effect). The method, boiled down: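 Flp-In T-REx 293 cells with tetracycline-inducible EGFP-delE hTOR1A (WT EGFP-hTOR1A as reference), 800 cells/well; compound added with tetracycline, 48 h at 37 C. Fixed, permeabilized cells imaged; %pathology (punctate TorsinA) primary, cell count counterscreen.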

Test [4] can be described thus: Primary qHTS for inhibitors of nuclear receptor binding SET domain protein 2 (NSD2) in an RCH-ACV wild type WT cells (2C) (AID 1645877; active means well fitted curve in the direction sought with a large enough effect; an effect the other way counts as inactive or inconclusive; further: nearly all actives have a fitted effect of over 70% in size; further: potency means the concentration at half of the fitted maximal effect).
Test [5] has as its target Cytochrome P450 3A4 (Homo sapiens) (UniProt P08684). Briefly: Cytochrome P450 family 3 subfamily A member 4 (CYP3A4) small molecule antagonists: luciferase qHTS assay (AID 1645841). Further: nearly all actives have a fitted effect of over 45% in size. An outline of the steps:
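P450-Glo CYP3A4 enzyme with proluciferin substrate preincubated 10 min with compound at room temperature, then NADPH regeneration 1 h. Luciferin detection reagent added for 20 min; luminescence recorded. Ketoconazole positive control.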

The nature of test [6]: Primary qHTS for inhibitors of nuclear receptor binding SET domain protein 2 (NSD2) in an isogenic RCH-ACV NSD2 p.E1099K mutant (9B) (AID 1645876; active means well fitted curve in the direction sought with a large enough effect; an effect the other way counts as inactive or inconclusive; further: nearly all actives have a fitted effect of over 70% in size; further: potency means the concentration at half of the fitted maximal effect).

Values joined by “and” are separate entries in the source; they are usually repeats but may differ in a detail not shown here. Equal entries are not always repeated. Inconclusive results are not listed. Unmarked numbers belong to inactive results. Active and inactive are the calls of the source. Unless noted, the call rests on the fitted dose curve; in most records, active means well fitted curve in the direction sought with a large enough effect in the repeat runs; inconclusive means weak or mixed curves; inactive means no such curve, though single readings can be large; an effect the other way counts as inactive or inconclusive.

Sequence of Cytochrome P450 3A4 (Homo sapiens) (P08684 whole entry, looked up): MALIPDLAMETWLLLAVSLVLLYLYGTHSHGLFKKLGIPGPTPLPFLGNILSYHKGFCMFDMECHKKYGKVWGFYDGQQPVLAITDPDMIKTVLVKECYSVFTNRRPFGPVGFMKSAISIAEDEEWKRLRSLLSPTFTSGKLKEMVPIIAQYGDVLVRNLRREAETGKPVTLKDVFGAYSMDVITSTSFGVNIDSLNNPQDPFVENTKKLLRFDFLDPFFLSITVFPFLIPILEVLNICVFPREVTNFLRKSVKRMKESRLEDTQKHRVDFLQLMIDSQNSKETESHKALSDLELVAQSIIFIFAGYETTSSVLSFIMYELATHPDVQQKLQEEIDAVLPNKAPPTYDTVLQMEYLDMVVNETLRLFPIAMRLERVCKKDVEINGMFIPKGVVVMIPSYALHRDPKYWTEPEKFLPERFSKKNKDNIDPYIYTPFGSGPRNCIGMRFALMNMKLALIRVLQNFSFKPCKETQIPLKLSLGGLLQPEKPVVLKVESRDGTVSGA
Sequence of Cytochrome P450 2D6 (Homo sapiens) (P10635 whole entry, looked up): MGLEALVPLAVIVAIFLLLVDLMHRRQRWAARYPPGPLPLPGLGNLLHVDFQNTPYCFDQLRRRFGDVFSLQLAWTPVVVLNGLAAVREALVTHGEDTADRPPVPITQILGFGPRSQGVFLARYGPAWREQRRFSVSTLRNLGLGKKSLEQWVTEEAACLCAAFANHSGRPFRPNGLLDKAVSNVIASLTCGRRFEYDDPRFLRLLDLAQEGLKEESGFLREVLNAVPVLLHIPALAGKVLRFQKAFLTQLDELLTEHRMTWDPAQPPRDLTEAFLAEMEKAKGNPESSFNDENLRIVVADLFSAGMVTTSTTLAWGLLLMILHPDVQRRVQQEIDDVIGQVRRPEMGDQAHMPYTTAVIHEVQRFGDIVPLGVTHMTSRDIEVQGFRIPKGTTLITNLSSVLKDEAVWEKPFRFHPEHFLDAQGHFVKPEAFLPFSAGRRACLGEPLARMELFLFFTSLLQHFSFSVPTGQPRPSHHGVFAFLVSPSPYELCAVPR

Consider `COc1cccc(CCc2ccccc2OCC(CN(C)C)OC(=O)CCC(=O)O)c1` (stereo unspecified), for which, in test [1], the Potency is 0.195 µM (active). Further, the Potency result in test [2] was “inactive”.

In the case of `CC(=O)OCC(=O)[C@@]1(O)CC[C@H]2[C@@H]3CCC4=CC(=O)C=C[C@]4(C)[C@H]3[C@@H](O)C[C@@]21C`, the Potency entry in test [3] and in test [2] was “inactive” in each case. In test [4], the Potency is 18.8 nM (active) and 183 nM (active).

With `CC(=O)O[C@]1(C(C)=O)CC[C@H]2[C@@H]3C[C@H](C)C4=CC(=O)CC[C@]4(C)[C@H]3CC[C@@]21C`, the Potency result in test [1] is “inactive”. Besides, the compound was called inactive in test [5]. Besides, the Potency in test [2] was 3.09 µM (active); in test [6], 25.8 µM (active).

For `CC(C)(C)NC(=O)[C@@H]1CN(Cc2cccnc2)CCN1C[C@@H](O)C[C@@H](Cc1ccccc1)C(=O)N[C@H]1c2ccccc2C[C@H]1O`, the Potency entry in test [3], in test [2], in test [6] and in test [4] was “inactive” each time.

On to `Oc1c(I)cc(Cl)c2cccnc12`, for which the Potency in test [3] is 5.62 µM (active); in test [4] it was 8.41 µM (active).

Regarding `CCN(CCCc1ccccc1)CCCc1ccccc1`, the Potency in test [1] is 1.23 µM (active). In test [2], the Potency result was “inactive”.

For the compound `CCCOC(C(=O)OC1CCN(C)CC1)(c1ccccc1)c1ccccc1`, in test [1], the Potency was 3.47 µM (active). The Potency entry in test [2] was “inactive”.

As for `C[C@@H]1C[C@H]2[C@@H]3CCC4=CC(=O)C=C[C@]4(C)[C@@]3(F)[C@@H](O)C[C@]2(C)[C@H]1C(=O)CO`, the Potency entry in test [1] is “inactive”. The Potency in test [2] is 11 µM (active).

`COc1cc(-c2ccc(=O)[nH]n2)ccc1OC(F)F`: the Potency result in test [3], in test [6] and in test [4] was “inactive” each time.

As for `Nc1ccn([C@@H]2O[C@H](CO)[C@@H](O)C2(F)F)c(=O)n1`, the Potency result in test [1] and in test [2] was “inactive” each time. The compound was called inactive in test [5].

Consider `O=C(CCN1CCC(c2ccccc2)C1)c1ccc2c(c1)OCCO2` (stereo unspecified), for which the results for the Potency in test [1], in test [6] and in test [4] were 0.977 µM (active), 2.37 µM (active) and 2.99 µM (active), respectively. For the same compound, the call in test [5] was inactive. For the same compound, the Potency entry in test [2] is “inactive”.

For the compound `Oc1c(Cl)cc(Cl)cc1Sc1cc(Cl)cc(Cl)c1O`, the Potency is 12 µM (active) in test [1] and 6.01 µM (active) in test [2].

For `NC[C@H]1O[C@H](O[C@H]2[C@H](O[C@@H]3O[C@H](CO)[C@@H](O)[C@H]3O)C(O)[C@H](N)C[C@@H]2N)[C@H](N)[C@@H](O)[C@@H]1O` (stereo partly specified), the activity change, negative = inhibition in test [1] is 6.46% [at 11.5 µM]; in test [2], 8.72% [at 11.5 µM].

Turning to `CC(=O)OCC(=O)NCCCOc1cccc(CN2CCCCC2)c1`, the Potency result in test [3], in test [2], in test [6] and in test [4] was “inactive” throughout.

Turning to `CCCCOc1ccc(OCCCN2CCOCC2)cc1`, in test [1], the Potency is 13.8 µM (active). Moreover, the Potency entry in test [2] was “inactive”.

On to `CN1CCC(=C2c3ccccc3Sc3ccccc32)CC1`, for which the results for the Potency in test [1], in test [6] and in test [4] were 1.38 µM (active), 16.8 µM (active) and 11.9 µM (active), respectively. Also, the outcome in test [5] was inactive. In addition, the Potency result in test [2] was “inactive”.

With `O=C(COc1ccc(Cl)cc1)N1CCN(Cc2ccc3c(c2)OCO3)CC1`, the values for the Potency in test [1] and in test [2] were 0.436 µM (active) and 12.3 µM (active), respectively.

As for `COC1=CC(=O)C[C@@H](C)[C@]12Oc1c(Cl)c(OC)cc(OC)c1C2=O`, the Potency entry in test [1] and in test [2] was “inactive” each time.

Turning to `CCN(CC)C(=O)/C(C#N)=C/c1cc(O)c(O)c([N+](=O)[O-])c1`, the Potency entry in test [1] is “inactive”. For the same compound, in test [2], the Potency was 0.0436 µM (active).

With `O=c1c(-c2ccccc2)c1-c1ccccc1`, the Potency entry in test [1] was “inactive”.

As for `CC(C)(Oc1ccc(Cl)cc1)C(=O)O`, the Potency entry in test [3], in test [6] and in test [4] was “inactive” in each case.

Consider `COc1cc2c(cc1OC)[C@@H]1CC(=O)[C@@H](CC(C)C)CN1CC2`, for which the Potency entry in test [3], in test [6] and in test [4] was “inactive” throughout. For the same compound, the Potency in test [2] is 15.5 µM (active).

With `c1ccc(OCc2ccc(CCCN3CCOCC3)cc2)cc1`, the Potency in test [1] was 6.92 µM (active). The Potency result in test [2] was “inactive”.

`Cc1cccn2c(=O)c(-c3nnn[nH]3)cnc12`: the Potency result in test [3], in test [2], in test [6] and in test [4] was “inactive” each time.

With `CN=C(NC#N)NCCSCc1csc(N=C(N)N)n1`, the Potency result in test [3], in test [6] and in test [4] was “inactive” throughout.

With `Cc1ccc(O)c2ncccc12`, the Potency entry in test [1] and in test [2] was “inactive” each time. Besides, the Potency in test [6] was 10.6 µM (active).

Take `O=C(OCC(O)CO)c1ccccc1Nc1ccnc2cc(Cl)ccc12` (stereo unspecified): the Potency in test [1] is 8.71 µM (active); in test [2], 5.49 µM (active); in test [6] it was 16.8 µM (active); in test [4] it was 23.7 µM (active).

With `CCCCC1=NC2(CCCC2)C(=O)N1Cc1ccc(-c2ccccc2-c2nn[nH]n2)cc1`, the Potency result in test [1], in test [6] and in test [4] was “inactive” throughout. Besides, the Potency in test [2] was 17.4 µM (active).

Regarding `C=C(CC)C(=O)c1ccc(OCC(=O)O)c(Cl)c1Cl`, the Potency entry in test [1] is “inactive”. Besides, the Potency in test [2] is 3.89 µM (active); in test [6] it was 21.1 µM (active).

As to `CC(C)N=C(N)/N=C(\N)Nc1ccc(Cl)cc1`, in test [1], the Potency was 3.09 µM (active). For the same compound, in test [2], the Potency result is “inactive”.

Consider `CC(=O)CC(c1ccc([N+](=O)[O-])cc1)c1c(O)c2ccccc2oc1=O` (stereo unspecified), for which the Potency result in test [1], in test [6] and in test [4] was “inactive” each time. The Potency in test [2] was 2.19 µM (active).

Turning to `CCCCCCCCCCCCCCCC[N+](C)(C)CCN(Cc1ccc(OC)cc1)c1ncccn1`, the Potency in test [1] is 5.49 µM (active); in test [2], 24.5 µM (active); in test [6], 0.668 µM (active); in test [4], 0.75 µM (active).

Turning to `CC(C)(C)CC(C)(C)c1ccc(O)c(Cc2ccc(Cl)cc2Cl)c1`, the Potency in test [1] is 19.5 µM (active); in test [2], 3.09 µM (active). Also, the Potency entry in test [6] is “inactive”.

As to `CCCCS(=O)(=O)N[C@@H](Cc1ccc(OCCCCC2CCNCC2)cc1)C(=O)O`, the Potency entry in test [1], in test [2], in test [6] and in test [4] was “inactive” throughout.
